FBW7 activator: FBW7 E3 ligase activators, primary screen, biochemical, AlphaScreen, human; F-box/WD repeat-containing protein 7 (Homo sapiens), Q969H0; AlphaScreen FBW7–phospho-cyclin E peptide binding, activator screen; AID 1259310, 2017; 650,000 compounds, 0.13% hits; normalized activity (activation), % at 26.1 µM; in the data active = normalized activity above about 1.9%;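 also: purified mutant Fbw7 with reduced substrate affinity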
MITF primary: MITF inhibitors, primary screen, biochemical, AlphaScreen, human; Microphthalmia-associated transcription factor (Homo sapiens), O75030; AlphaScreen MITF homodimerization, bead proximity signal; inhibition, % at 2.6 µM; 650,000 compounds, 0.91% hits; AID 1259374, 2018; in the data active = inhibition above about 50%
GPR151 ag: activators of human GPR151, primary screen, cell-based, PathHunter beta-arrestin, luminescence; PathHunter beta-arrestin GPR151 cells; 650,000 compounds, 1% hits; G-protein coupled receptor 151 (Homo sapiens), Q8TDV0; activation, % at 11.2 µM; AID 1508602, 2020; in the data active = activation above about 4.9%
Target sequence (Q8TDV0 whole entry, looked up): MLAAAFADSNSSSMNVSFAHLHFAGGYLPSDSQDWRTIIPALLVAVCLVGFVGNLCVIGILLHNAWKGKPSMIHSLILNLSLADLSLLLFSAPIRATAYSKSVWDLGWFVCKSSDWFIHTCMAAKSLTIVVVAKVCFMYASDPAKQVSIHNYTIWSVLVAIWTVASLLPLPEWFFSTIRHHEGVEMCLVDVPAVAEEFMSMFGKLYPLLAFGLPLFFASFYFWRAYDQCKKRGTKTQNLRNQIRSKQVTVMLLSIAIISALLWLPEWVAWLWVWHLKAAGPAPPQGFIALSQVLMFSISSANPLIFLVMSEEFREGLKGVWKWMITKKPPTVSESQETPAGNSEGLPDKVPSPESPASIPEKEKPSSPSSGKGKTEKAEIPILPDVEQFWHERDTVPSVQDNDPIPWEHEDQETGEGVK
TEAD-YAP block: TEAD-YAP interaction inhibition, primary screen, TEAD-YAP interaction inhibitor project, luminescence, HEK-TIYL cells | TEAD-Gal4/YAP UAS-luciferase luminescence | inhibition, % at 9.12 µM | 640,000 compounds, 1.4% hits; in the data active = inhibition above about 32%
GPR151 confirm: GPR151 activators, triplicate retest, confirmation, cell-based, PathHunter beta-arrestin, luminescence | GPR151 PathHunter beta-arrestin cells, 90 min; % of EA-reagent control over plate median | activation, % at 11.2 µM | 6,700 tested, under 10 active | shares compounds with GPR151 ag | AID 1508609, 2020;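 active = mean percent activation across replicates above the confirmation screen cutoff of 4.91%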
GPR119 counter: GPR119 activators in beta-arrestin cells, counter-screen for GPR151 activator project, cell-based, PathHunter beta-arrestin, luminescence, triplicate; shares compounds with GPR151 ag; 90 min; 0 = compound-well median, 100 = enzyme-acceptor control; activation, % at 11.2 µM; 6,700 compounds, 0.3% hits;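 active = mean percent activation in the counterscreen above 29.09%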;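 also: counterscreen on off-target GPR119 to flag nonselective hits from the GPR151 activator screen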
Of the large screens only hits and unclear results are named; the others gave an inactive call (follow-up assays come after a bar, where shown); ! = not confirmed by another sample. Compounds with a hit are over-represented: about 3.5% of the library has one in this group of screens.

O=C(c1cnn2c1NC(c1cccs1)CC2C(F)(F)F)N1CCc2ccccc2C1 (stereo unspecified)	GPR151 ag 5.5 | GPR151 confirm inactive | GPR119 counter inactive
COc1ccc2[nH]c(=O)c(CN(Cc3ccco3)C(=O)Nc3ccccc3OC)cc2c1	none
CCC(NC(=O)Cn1nnnc1CN1CCC(C)CC1)c1ccc(F)cc1 (stereo unspecified)	GPR151 ag 5.6 | GPR151 confirm inactive | GPR119 counter inactive
CC1CN(CC(O)COc2ccc(S(=O)(=O)N3CCCC3)cc2[N+](=O)[O-])CC(C)O1 (stereo unspecified)	GPR151 ag 5.7 | GPR151 confirm inactive | GPR119 counter inactive
OCCC1CCCCN1c1ccnc2c(-c3ccsc3)cnn12 (stereo unspecified)	GPR151 ag 5.4 | GPR151 confirm inactive | GPR119 counter inactive
Cc1nn2c(SCC(=O)c3ccc(Br)cc3)nnc2[nH]c1=O	none
Cc1ccc(/C=C2\SC(=S)N(CCCC(=O)N3CCOCC3)C2=O)cc1	none
C/C(CC(C)C)=N/NC(=O)c1ccc(Br)cc1	none
Cc1ccc(Cl)cc1NC(=O)c1ccco1	none
CCOC(=O)c1ccc(NC(=O)/C(=C\c2ccc([N+](=O)[O-])cc2)NC(=O)c2ccco2)cc1	GPR151 ag 6.2 | GPR151 confirm inactive | GPR119 counter inactive
CCOC(=O)c1sc(NC(=O)CN2CCCCC2C)c(C(=O)OCC)c1C (stereo unspecified)	none
C/C(CCc1ccc2c(c1)OCO2)=N\N=C(/N)SC1CC(=O)N(c2ccccc2)C1=O (stereo unspecified)	GPR151 ag 6.1 | GPR151 confirm inactive | GPR119 counter inactive
CSc1ncc(Nc2nc(C)cs2)cn1	none
Cc1[nH]n(-c2ccccc2)c(=S)c1/C=N/c1ccccn1	GPR151 ag 5.9 | GPR151 confirm inactive | GPR119 counter inactive
CC(O)CCC(=O)N/N=C/c1cc([N+](=O)[O-])ccc1O (stereo unspecified)	GPR151 ag 10 | GPR151 confirm inactive | GPR119 counter inactive
CCOc1ccccc1NC(=O)CSc1ccc(-c2cccnc2)nn1	none
COc1cc([N+](=O)[O-])ccc1NC(=O)COC(=O)C(CC(C)C)NC(N)=O (stereo unspecified)	GPR151 ag 5.3 | GPR151 confirm inactive | GPR119 counter inactive
COc1ccc(-c2cc(C(=O)N3CCCCC3C)[nH]n2)cc1 (stereo unspecified)	GPR151 ag 5.3 | GPR151 confirm inactive | GPR119 counter inactive
O=C(Nc1ccccc1)c1cccc(N2CCCC2CO)n1 (stereo unspecified)	none
CC(Sc1ncn(-c2ccccc2)n1)C(=O)Nc1ccccc1 (stereo unspecified)	GPR151 ag 5.9 | GPR151 confirm inactive | GPR119 counter inactive
COc1ccc(Br)cc1/C=N/NC(=O)CSc1ccccn1	GPR151 ag 7.0 | GPR151 confirm inactive | GPR119 counter inactive
COCCNc1nc2ccccn2c(=O)c1/C=C1\SC(=S)NC1=O	GPR151 ag 5.0! | GPR151 confirm inactive | GPR119 counter inactive
O=C1N[C@@H](Cc2ccc(Cl)cc2)C(=O)N2CCN(C(=O)c3cc(Cl)cc(Cl)c3)C[C@H]12	GPR151 ag 15.5 | GPR151 confirm inactive | GPR119 counter inactive
CCOC(=O)c1nn(-c2ccc(C)c(C)c2)cc1O	none
O=C(Nc1cccc(Cl)c1)N1CCN(c2ccc(Nc3cccnc3)nn2)CC1	GPR151 ag 6.1 | GPR151 confirm inactive | GPR119 counter inactive
CCOc1ccc2nc(Cl)c(CN(Cc3ccco3)C(=O)c3cnccn3)cc2c1	none
COC(=O)C(C)Oc1ccc(/C=C2\Oc3cc(OC)ccc3C2=O)cc1OC (stereo unspecified)	GPR151 ag 8.8 | GPR151 confirm inactive | GPR119 counter inactive
CCOC(=O)c1ccc(NC(=O)CN(c2ccc3c(c2)OCO3)S(C)(=O)=O)cc1	none
CCOC(=O)C1=C(C)NC2=C(C(=O)CC(c3cccs3)C2)C1c1ccc(C)s1 (stereo unspecified)	none
CCOc1ccc(N=Cc2c(O)n(CC)c(=S)[nH]c2=O)cc1	GPR151 ag 6.0 | GPR151 confirm inactive | GPR119 counter inactive
CC(C)c1ccc(-c2csc(NC(=O)c3cc(Cl)cc(Cl)c3)n2)cc1	none
O=C(Nc1nc2ccccc2[nH]1)c1ccc(Br)cc1	GPR151 ag 8.0 | GPR151 confirm inactive | GPR119 counter inactive
CNc1cc([N+](=O)[O-])ccc1N/C=C\C(=O)c1ccc(OC)cc1OC	GPR151 ag 5.8 | GPR151 confirm inactive | GPR119 counter inactive
CC(=O)NS(=O)(=O)c1ccc(NC(=O)Nc2ccc(Cl)cc2)cc1	GPR151 ag 7.4 | GPR151 confirm inactive | GPR119 counter inactive
N#C/C(=C\c1ccc(-c2ccccc2C#N)o1)C(N)=S	GPR151 ag 6.0 | GPR151 confirm inactive | GPR119 counter inactive
O=C1NC2(CCCCCC2)Cc2ccccc21	GPR151 ag 7.9 | GPR151 confirm inactive | GPR119 counter inactive
O=C1C(NC2CCCCC2)=C(N2CCCCC2)C(=O)c2ccccc21	none
O=c1[nH]c2cccnc2[nH]c1=O	GPR151 ag 10.0 | GPR151 confirm inactive | GPR119 counter inactive
CC1CCC(NC(=O)CN2CCC(n3nnc4ccccc43)CC2)CC1 (stereo unspecified)	none
Cc1ccc(-n2c3c(cc(C(=O)NCC4CCCO4)c2=O)C(=O)CC(C)(C)C3)cc1 (stereo unspecified)	GPR151 ag 11 | GPR151 confirm inactive | GPR119 counter inactive
CCOC(=O)C1CCN(CCC(=O)Nc2ccc(Br)c(C)c2)CC1	GPR151 ag 10.2 | GPR151 confirm inactive | GPR119 counter inactive
CCCCC(=O)NC(c1ccc2c(c1)OCO2)c1cc(Cl)c2cccnc2c1O (stereo unspecified)	none
c1ccc(Nc2nc(Nc3ccc(N4CCOCC4)cc3)c3[nH]cnc3n2)nc1	none
CCOC(=O)c1nc(Nc2ccc(OC(C)C)cc2)c2ccccc2n1	GPR151 ag 8.8 | GPR151 confirm inactive | GPR119 counter inactive
COc1ccc(C[C@@H]2NC(=O)[C@@H]3C[C@H](NCc4cccc5cccnc45)CN3C2=O)cc1	none
COc1ccccc1-n1cc(-c2ccccc2)nc1SCC(=O)Nc1cccc(C)c1C	none
CCCCN(c1ccccc1)c1ncnc(N)c1[N+](=O)[O-]	none
CC(=O)Nc1ccc(-c2csc(-c3ccccc3)n2)cc1	none
COC(=O)COc1cc(C)cc2oc(=O)c(CC(=O)OC)c(C)c12	GPR151 ag 6.1 | GPR151 confirm inactive | GPR119 counter inactive
Cc1cccc(NCCCC(=O)N/N=C/c2ccc(N(C)C)cc2)c1	none
NS(=O)(=O)c1ccc(NC(=O)CSc2ccc([N+](=O)[O-])cn2)cc1	GPR151 ag 7.9 | GPR151 confirm inactive | GPR119 counter inactive
COc1cc(OC)cc(C(=O)N2CCN(C3CCCCC3)CC2)c1	GPR151 ag 5.0 | GPR151 confirm inactive | GPR119 counter inactive

Screening results as filed in PubChem.
